40 molecules from PubChem BioAssay (Tox21) can be followed below.

Molecules are shown by their SMILES. Calls of active or inactive are those of the source. Where a call stands in place of a potency, no number is given. The call rests on the fitted dose curve; in most records, active means well fitted activation curve with a large enough effect in the repeat runs; inconclusive means weak or mixed curves; inactive means flat fitted curve, though single readings scatter.

The target of the test is KiSS-1 receptor (Homo sapiens) (UniProt Q969F8). The experiment in a line: Human kisspeptin (KISS1R) small molecule agonists, calcium flux assay in KISS1R-HEK293 cells (AID 1920064). Conditions: KISS1R-HEK293, calcium flux fluorescence, agonist; series mostly up to 76.8 µM. The source says: National Center for Advancing Translational Sciences [NCATS]
KiSS-1 receptor (Homo sapiens), sequence (Q969F8 whole entry, looked up): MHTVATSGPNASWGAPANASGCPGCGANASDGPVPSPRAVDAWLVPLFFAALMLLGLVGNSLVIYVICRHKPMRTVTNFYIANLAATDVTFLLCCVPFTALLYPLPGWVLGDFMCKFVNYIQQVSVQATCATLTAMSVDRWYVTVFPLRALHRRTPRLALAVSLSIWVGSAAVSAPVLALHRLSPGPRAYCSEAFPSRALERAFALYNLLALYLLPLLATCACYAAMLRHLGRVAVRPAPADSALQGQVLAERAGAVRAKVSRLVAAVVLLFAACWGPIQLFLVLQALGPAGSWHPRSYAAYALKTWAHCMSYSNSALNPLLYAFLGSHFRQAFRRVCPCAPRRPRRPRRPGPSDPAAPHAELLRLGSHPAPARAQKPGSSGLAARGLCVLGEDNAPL
Division of Preclinical Innovation [DPI]
U.S. Environmental Protection Agency [EPA]
National Institutes of Environmental Health Sciences [NIEHS]
National Toxicology Program [NTP]
U.S. Food and Drug Administration [FDA]
Kisspeptin and its receptor KISS1R play key roles in mammalian reproduction due to their involvement in the onset of puberty and control of the hypothalamic-pituitary-gonadal axis such as regulates GnRH release from the hypothalamus. The kisspeptin/KISS1R system also plays a direct role in peripheral organs (including the ovary, testis, uterus, and placenta) and is implicated in reproductive diseases such as miscarriage and polycystic ovary syndrome (PCOS). Abnormal KISS1R activity is associated with abnormal puberty, infertility, endometriosis, and hormone-dependent tumors. The KISS1 receptor (KISS1R, also called GPR54), a G-protein-coupled receptor (GPCR), acts (through phospholipase C) to increase intracellular inositol trisphosphate and then release intracellular calcium stores. Cell-based KISS1R-HEK293 assay is using HEK293 cells that have been genetically engineered to express the human KISS1R, which activity can be measured by calcium signaling. A compound/drug can activate (agonist) KISS1R that can be monitored by levels of intracellular calcium.
KISS1R-HEK293 cells developed by Codex Corp contain human KISS1R gene, which was stably integrated into HEK 293 cells. The compound activation can be detected by fluorescence intensity via calcium flux assay. This cell line has been used to screen the Tox21 10K compound library to identify agonists of KISS1R.
KISS1R-Hek293 cells were dispensed at 1500 cells/4uL/well in 1536-well black wall/clear bottom plates using a multidrop dispenser. After the assay plates were incubated at a 37 C/5% CO2 incubator for 18 hours, 4 microL of Calcium Dye Solution was added to each well. The plates were incubated at 37 C for 1 hour. And then 23 nL of compounds dissolved in DMSO, positive controls, or DMSO only was transferred to the assay plate by a pin tool station. The fluorescence intensity in the plates was measured using FDSS 7000EX kinetic plate reader with a filter set of Ex/Em=480/540 for 3 min at 1 sec intervals. Each test compound was measured at 15 concentrations and in triplicates.
For orientation: Calcium flux is commonly read through the fluorescence of an indicator in the cells.
`CC1=C2[C@H]3OC(=O)[C@@H](C)[C@@H]3CC[C@@]2(C)C=CC1=O`: the Potency result is “inactive”.
On to `CC(C)NC(C)C`, for which the Potency result was “inactive”.
With `CCCCn1cc[n+](C)c1C`, the Potency entry is “inactive”.
Consider `Cc1ccccc1N`, for which the Potency result was “inactive”.
On to `CC1OC(C)OC(C)O1` (stereo not given), for which the Potency result is “inactive”.
As for `Cl/C=C\C[N+]12CN3CN(CN(C3)C1)C2`, the Potency result was “inactive”.
For `CCN(CC)CCN1C(=O)CN=C(c2ccccc2F)c2cc(Cl)ccc21`, the Potency entry is “inactive”.
`C=CC#N`: the Potency entry was “inactive”.
As for `CCC(=O)OC1(c2ccccc2)CCN(C)CC1`, the Potency entry is “inactive”.
In the case of `N#Cc1ccccc1N`, the Potency entry is “inactive”.
On to `C=CCN1C[C@H](C)N([C@H](c2ccc(C(=O)N(CC)CC)cc2)c2cccc(OC)c2)C[C@H]1C`, for which the Potency result was “inactive”.
In the case of `c1cc2c3c(cccc3c1)CC2`, the Potency result is “inactive”.
For `c1ccc(N=Nc2ccccc2)cc1` the value was “inactive”; for `CCNc1nc(Cl)nc(NCC)n1`, “inactive”; for `CC(=O)O`, “inactive”.
Regarding `Nc1ccc(Cl)cc1N`, the Potency result was “inactive”.
For `CC1CCC(=O)O1` (stereo not given), the Potency result is “inactive”.
Consider `C1CC2OC2CC1C1CO1` (stereo not given), for which the Potency result is “inactive”.
With `C[C@@H]1O[C@@H](O[C@H]2C[C@@H](O)[C@]3(CO)[C@H]4[C@H](O)C[C@]5(C)[C@@H](C6=CC(=O)OC6)CC[C@]5(O)[C@@H]4CC[C@]3(O)C2)[C@H](O)[C@H](O)[C@H]1O`, the Potency result is “inactive”.
For `CCOC(=O)c1ccccc1N` the value was “inactive”; for `CCCCCCCCCCCOC(=O)c1ccccc1C(=O)OCCCCCCCCCCC`, “inactive”; for `Oc1ccccc1-c1ccccc1`, “inactive”.
The same measure for `O=P(OCCCl)(OCCCl)OCCCl`: “inactive”.
In the case of `O=C(Cl)c1ccccc1`, the Potency result is “inactive”.
In the case of `O=S(=O)(O)C(F)(F)C(F)(F)C(F)(F)C(F)(F)C(F)(F)C(F)(F)C(F)(F)C(F)(F)F`, the Potency result is “inactive”.
For `CN1CC[C@]23c4c5ccc(O)c4O[C@H]2[C@@H](O)CC[C@H]3[C@H]1C5`, the Potency result is “inactive”.
On to `CC(C)N(C(=O)SCC(Cl)=C(Cl)Cl)C(C)C`, for which the Potency result was “inactive”.
Turning to `C=CC(=O)OCC(CC)CCCC` (stereo not given), the Potency result is “inactive”.
Turning to `O=[N+]([O-])c1ccc(Cl)c(Cl)c1`, the Potency result was “inactive”.
On to `CCCCn1cc[n+](C)c1`, for which the Potency result was “inactive”.
In the case of `CCOC(=O)C(c1c(O)c2ccccc2oc1=O)c1c(O)c2ccccc2oc1=O`, the Potency entry is “inactive”.
On to `CC(C)(C)C(=O)C(Cl)Cl`, for which the Potency result is “inactive”.
Consider `C=CCOCC1CO1` (stereo not given), for which the Potency entry is “inactive”.
`c1cc2c(c(N3CCNCC3)c1)OCCO2`: the Potency result was “inactive”.
For the molecule `Nc1cccc2ccccc12`, the Potency result was “inactive”.
For `ClCC(Cl)(Cl)Cl` the value was “inactive”; for `CCCCN(CCCCO)N=O`, “inactive”.
As to `CN(C)C(=O)Cl`, the Potency entry was “inactive”.
Regarding `ClCCN1CCOCC1`, the Potency result is “inactive”.
In the case of `Cc1ccc(Cl)c(O)c1`, the Potency result was “inactive”.
